Results on three compounds are retold here after ChEMBL document CHEMBL2218924, “A broad activity screen in support of a chemogenomic map for kinase signalling research and drug discovery” (Biochem J, 2013).

The target in experiment [1] is T1, Dual specificity tyrosine-phosphorylation-regulated kinase 2 (Homo sapiens) (UniProt Q92630).
T1 sequence (whole entry): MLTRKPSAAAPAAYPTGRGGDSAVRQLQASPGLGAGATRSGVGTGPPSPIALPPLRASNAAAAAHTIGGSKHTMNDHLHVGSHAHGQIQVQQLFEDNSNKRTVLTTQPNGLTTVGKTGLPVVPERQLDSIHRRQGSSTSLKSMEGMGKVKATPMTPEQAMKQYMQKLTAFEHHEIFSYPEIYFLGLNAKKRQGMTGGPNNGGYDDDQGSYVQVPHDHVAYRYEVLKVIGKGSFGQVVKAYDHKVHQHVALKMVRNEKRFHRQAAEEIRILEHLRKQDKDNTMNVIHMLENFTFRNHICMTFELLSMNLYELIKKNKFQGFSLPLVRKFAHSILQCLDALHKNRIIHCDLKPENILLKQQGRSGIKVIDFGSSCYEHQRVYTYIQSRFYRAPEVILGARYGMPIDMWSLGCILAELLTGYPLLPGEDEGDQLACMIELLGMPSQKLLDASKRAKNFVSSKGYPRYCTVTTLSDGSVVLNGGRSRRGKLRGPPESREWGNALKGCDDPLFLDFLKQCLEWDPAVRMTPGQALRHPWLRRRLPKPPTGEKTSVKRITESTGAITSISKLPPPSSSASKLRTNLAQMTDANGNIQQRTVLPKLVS
As to conditions: at 1 µM.

The target in experiment [2] is T1, Dual specificity tyrosine-phosphorylation-regulated kinase 2 (Homo sapiens). As to conditions: at 10 µM.
For experiment [3], the target named is Epidermal growth factor receptor (Homo sapiens) (UniProt P00533). As to conditions: at 10 µM.
Experiment [4] addresses Ephrin type-A receptor 5 (Homo sapiens) (UniProt P54756). The settings on record: at 10 µM.
In experiment [5] the target is T2, Serine/threonine-protein kinase 17A (Homo sapiens) (UniProt Q9UEE5).
T2 sequence (whole entry): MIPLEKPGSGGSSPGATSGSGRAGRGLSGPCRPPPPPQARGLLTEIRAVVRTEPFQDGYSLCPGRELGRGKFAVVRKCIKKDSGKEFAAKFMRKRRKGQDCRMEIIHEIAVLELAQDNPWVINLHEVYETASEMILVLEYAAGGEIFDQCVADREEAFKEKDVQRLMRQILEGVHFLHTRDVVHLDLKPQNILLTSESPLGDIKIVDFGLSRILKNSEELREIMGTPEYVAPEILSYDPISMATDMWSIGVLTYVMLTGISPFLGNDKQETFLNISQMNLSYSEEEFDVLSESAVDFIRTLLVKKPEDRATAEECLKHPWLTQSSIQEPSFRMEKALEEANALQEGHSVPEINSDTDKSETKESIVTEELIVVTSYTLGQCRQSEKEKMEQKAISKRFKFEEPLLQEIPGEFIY
As to conditions: at 10 µM.

Experiment [6] has as its target T3, Ephrin type-A receptor 1 (Homo sapiens) (UniProt P21709).
T3 sequence (whole entry): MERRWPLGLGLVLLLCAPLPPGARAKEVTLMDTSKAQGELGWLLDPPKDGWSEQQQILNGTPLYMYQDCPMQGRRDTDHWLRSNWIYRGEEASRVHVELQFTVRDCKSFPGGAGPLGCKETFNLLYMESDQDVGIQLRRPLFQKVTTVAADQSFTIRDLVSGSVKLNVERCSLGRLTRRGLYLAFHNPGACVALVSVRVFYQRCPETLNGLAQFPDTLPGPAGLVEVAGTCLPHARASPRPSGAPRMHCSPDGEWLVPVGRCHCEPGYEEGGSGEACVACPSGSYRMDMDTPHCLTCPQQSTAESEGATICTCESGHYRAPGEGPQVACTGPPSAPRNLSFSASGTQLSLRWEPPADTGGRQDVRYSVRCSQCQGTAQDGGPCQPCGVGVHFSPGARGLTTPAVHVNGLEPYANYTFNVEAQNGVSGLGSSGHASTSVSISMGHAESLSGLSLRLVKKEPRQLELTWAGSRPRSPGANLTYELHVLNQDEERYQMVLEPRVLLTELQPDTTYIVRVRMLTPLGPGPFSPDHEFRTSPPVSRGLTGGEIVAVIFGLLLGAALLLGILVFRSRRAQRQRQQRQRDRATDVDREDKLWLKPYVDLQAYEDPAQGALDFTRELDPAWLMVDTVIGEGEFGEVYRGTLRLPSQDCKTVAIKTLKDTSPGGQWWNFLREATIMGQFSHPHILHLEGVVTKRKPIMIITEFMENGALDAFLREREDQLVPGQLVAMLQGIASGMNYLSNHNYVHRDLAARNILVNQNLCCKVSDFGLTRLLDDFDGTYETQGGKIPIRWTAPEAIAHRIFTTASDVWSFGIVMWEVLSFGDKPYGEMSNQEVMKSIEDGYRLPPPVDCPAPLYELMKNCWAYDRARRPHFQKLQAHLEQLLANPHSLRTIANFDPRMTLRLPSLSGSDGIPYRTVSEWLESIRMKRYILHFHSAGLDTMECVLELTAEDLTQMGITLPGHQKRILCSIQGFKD
As to conditions: at 1 µM.

The target of experiment [7] is Ephrin type-A receptor 2 (Homo sapiens) (UniProt P29317). As to conditions: at 10 µM.
Chain of Ephrin type-A receptor 2 (Homo sapiens) (P29317 whole entry): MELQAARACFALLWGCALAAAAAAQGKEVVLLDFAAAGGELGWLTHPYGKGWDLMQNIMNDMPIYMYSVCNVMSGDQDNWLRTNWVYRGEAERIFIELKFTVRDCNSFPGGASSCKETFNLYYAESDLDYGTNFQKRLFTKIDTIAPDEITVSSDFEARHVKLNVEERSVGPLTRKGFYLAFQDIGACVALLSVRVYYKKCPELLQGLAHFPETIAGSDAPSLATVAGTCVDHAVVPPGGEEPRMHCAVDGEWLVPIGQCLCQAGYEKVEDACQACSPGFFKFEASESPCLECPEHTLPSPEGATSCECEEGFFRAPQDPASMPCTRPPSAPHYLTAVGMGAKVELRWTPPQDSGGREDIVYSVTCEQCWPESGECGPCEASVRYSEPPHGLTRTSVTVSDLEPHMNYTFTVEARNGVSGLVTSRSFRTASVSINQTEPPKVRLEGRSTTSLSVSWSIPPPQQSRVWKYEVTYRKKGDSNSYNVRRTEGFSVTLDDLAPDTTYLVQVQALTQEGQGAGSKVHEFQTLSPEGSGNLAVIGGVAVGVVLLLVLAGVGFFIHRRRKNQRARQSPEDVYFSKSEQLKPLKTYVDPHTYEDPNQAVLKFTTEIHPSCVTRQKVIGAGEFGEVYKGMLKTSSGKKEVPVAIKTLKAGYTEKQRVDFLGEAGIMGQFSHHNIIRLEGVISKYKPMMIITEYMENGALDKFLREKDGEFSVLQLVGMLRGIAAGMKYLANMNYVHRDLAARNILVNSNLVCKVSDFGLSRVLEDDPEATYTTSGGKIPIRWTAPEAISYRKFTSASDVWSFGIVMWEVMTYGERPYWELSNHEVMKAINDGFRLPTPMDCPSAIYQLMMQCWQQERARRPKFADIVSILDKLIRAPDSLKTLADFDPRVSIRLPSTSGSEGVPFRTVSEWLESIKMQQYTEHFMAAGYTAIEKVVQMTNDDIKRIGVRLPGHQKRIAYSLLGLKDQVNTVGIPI
For experiment [8], the target named is T4, Ephrin type-A receptor 3 (Homo sapiens) (UniProt P29320).
T4 sequence (whole entry): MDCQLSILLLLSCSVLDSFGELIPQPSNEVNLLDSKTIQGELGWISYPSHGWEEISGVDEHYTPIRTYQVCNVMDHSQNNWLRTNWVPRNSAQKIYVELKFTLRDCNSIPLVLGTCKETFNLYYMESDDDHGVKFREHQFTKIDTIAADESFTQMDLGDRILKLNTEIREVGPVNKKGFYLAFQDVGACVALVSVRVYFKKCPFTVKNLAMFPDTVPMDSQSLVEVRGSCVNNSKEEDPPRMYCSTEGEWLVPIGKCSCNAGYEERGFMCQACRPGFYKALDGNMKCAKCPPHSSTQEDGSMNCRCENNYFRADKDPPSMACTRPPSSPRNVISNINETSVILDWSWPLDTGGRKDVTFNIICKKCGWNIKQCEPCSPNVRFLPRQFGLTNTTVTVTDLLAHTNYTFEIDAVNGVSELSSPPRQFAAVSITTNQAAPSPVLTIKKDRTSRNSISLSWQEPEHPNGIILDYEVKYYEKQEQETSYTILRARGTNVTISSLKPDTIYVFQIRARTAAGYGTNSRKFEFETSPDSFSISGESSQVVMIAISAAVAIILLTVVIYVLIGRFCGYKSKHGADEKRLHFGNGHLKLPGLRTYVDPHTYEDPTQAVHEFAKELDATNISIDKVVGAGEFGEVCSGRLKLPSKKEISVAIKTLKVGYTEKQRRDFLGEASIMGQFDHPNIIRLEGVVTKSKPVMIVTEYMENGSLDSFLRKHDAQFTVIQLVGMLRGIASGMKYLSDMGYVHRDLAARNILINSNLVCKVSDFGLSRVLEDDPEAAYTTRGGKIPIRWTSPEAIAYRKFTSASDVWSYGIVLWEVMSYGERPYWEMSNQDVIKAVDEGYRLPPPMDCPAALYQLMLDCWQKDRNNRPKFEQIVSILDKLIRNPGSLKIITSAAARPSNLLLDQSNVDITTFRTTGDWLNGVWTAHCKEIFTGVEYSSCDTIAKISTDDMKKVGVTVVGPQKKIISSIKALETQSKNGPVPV
As to conditions: at 10 µM.

For experiment [9], the target named is Ephrin type-A receptor 7 (Homo sapiens) (UniProt Q15375). As to conditions: at 1 µM.
Chain of Ephrin type-A receptor 7 (Homo sapiens) (Q15375 28-998 limits assumed): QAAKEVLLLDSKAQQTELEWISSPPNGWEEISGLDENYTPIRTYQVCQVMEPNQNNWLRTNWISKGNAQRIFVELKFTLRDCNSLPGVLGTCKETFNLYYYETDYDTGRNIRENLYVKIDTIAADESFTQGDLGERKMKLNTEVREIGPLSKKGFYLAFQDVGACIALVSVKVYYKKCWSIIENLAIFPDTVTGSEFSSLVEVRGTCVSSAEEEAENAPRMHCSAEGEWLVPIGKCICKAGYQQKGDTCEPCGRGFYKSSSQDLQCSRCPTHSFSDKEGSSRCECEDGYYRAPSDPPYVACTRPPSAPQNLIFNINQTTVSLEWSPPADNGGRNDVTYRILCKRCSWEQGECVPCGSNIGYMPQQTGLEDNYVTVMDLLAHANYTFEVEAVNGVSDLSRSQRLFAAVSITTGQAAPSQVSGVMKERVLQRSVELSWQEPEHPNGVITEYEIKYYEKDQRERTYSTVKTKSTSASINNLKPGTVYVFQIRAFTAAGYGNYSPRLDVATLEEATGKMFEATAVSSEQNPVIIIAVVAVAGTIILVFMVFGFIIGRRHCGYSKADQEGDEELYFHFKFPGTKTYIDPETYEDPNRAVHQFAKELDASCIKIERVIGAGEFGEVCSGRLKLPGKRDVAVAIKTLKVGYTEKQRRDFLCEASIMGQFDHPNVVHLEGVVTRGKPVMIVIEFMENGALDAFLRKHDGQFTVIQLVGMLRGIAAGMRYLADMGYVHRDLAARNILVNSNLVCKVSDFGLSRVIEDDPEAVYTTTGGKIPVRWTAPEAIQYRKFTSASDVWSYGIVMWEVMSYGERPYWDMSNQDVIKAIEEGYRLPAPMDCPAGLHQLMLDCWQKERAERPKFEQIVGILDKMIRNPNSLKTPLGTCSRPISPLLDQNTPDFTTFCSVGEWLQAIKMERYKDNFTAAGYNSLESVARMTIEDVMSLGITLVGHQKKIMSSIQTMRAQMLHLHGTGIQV
Experiment [10] shares this target. The settings on record: at 10 µM.
For experiment [11], the target named is T5, Ephrin type-B receptor 1 (Homo sapiens) (UniProt P54762).
T5 sequence (whole entry): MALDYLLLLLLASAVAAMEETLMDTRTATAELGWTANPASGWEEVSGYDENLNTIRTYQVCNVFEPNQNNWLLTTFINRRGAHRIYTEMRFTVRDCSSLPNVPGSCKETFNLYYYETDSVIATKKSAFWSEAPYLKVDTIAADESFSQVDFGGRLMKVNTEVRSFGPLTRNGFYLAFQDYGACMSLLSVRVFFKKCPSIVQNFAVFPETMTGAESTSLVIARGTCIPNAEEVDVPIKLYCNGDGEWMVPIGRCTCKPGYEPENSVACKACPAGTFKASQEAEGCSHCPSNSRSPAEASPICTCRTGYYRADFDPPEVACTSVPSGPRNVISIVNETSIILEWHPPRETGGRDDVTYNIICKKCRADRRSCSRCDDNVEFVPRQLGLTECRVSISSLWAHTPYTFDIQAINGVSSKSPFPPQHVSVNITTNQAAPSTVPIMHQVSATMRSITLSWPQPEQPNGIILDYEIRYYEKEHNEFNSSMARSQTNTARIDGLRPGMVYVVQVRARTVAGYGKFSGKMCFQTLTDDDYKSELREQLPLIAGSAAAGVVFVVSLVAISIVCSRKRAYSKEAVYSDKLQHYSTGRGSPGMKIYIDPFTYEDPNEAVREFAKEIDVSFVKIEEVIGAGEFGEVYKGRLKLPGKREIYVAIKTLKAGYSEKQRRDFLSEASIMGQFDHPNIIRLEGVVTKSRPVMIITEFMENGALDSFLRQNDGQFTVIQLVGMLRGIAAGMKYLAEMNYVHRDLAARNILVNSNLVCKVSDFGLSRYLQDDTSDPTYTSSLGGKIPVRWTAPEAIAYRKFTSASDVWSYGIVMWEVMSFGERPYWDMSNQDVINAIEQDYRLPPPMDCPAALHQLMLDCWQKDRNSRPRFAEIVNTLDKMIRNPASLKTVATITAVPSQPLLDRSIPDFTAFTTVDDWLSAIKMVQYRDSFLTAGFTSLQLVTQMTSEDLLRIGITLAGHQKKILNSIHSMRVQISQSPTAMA
The settings on record: at 1 µM.

Experiment [12] concerns the target T2, Serine/threonine-protein kinase 17A (Homo sapiens). The settings on record: at 1 µM.
For experiment [13], the target named is T3, Ephrin type-A receptor 1 (Homo sapiens). As to conditions: at 10 µM.
The target in experiment [14] is Ephrin type-A receptor 2 (Homo sapiens) (UniProt P29317). As to conditions: at 1 µM.
Experiment [15] concerns the target T4, Ephrin type-A receptor 3 (Homo sapiens). The settings on record: at 1 µM.
For experiment [16], the target named is Ephrin type-A receptor 4 (Homo sapiens) (UniProt P54764). The settings on record: at 1 µM.
Chain of Ephrin type-A receptor 4 (Homo sapiens) (P54764 whole entry): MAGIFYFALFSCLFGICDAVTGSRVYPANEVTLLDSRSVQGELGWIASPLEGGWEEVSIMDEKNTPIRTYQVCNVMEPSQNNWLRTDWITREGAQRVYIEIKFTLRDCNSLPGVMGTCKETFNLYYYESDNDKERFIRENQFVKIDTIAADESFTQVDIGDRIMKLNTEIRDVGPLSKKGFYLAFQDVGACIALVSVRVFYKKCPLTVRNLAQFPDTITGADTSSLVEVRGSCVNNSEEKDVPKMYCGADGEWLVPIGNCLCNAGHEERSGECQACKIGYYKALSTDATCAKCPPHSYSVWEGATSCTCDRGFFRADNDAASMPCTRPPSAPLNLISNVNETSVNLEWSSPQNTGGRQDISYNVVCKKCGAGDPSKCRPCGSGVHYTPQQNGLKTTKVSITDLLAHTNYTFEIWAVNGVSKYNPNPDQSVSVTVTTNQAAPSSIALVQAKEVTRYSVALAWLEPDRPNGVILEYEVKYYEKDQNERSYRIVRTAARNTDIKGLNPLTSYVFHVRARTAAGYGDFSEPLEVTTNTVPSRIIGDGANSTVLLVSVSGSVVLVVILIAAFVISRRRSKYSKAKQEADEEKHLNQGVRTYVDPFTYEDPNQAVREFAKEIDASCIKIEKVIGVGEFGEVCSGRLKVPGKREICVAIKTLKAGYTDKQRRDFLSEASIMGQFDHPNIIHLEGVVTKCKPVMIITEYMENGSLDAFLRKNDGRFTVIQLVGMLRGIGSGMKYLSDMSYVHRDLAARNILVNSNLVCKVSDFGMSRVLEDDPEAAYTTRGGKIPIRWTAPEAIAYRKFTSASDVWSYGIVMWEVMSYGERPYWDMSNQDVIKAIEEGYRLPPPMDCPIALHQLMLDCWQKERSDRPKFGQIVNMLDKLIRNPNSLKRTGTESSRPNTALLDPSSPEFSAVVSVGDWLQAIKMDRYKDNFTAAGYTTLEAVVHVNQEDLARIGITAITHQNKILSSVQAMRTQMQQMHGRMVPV
In experiment [17] the target is Ephrin type-A receptor 5 (Homo sapiens) (UniProt P54756). The settings on record: at 1 µM.
Chain of Ephrin type-A receptor 5 (Homo sapiens) (P54756 whole entry): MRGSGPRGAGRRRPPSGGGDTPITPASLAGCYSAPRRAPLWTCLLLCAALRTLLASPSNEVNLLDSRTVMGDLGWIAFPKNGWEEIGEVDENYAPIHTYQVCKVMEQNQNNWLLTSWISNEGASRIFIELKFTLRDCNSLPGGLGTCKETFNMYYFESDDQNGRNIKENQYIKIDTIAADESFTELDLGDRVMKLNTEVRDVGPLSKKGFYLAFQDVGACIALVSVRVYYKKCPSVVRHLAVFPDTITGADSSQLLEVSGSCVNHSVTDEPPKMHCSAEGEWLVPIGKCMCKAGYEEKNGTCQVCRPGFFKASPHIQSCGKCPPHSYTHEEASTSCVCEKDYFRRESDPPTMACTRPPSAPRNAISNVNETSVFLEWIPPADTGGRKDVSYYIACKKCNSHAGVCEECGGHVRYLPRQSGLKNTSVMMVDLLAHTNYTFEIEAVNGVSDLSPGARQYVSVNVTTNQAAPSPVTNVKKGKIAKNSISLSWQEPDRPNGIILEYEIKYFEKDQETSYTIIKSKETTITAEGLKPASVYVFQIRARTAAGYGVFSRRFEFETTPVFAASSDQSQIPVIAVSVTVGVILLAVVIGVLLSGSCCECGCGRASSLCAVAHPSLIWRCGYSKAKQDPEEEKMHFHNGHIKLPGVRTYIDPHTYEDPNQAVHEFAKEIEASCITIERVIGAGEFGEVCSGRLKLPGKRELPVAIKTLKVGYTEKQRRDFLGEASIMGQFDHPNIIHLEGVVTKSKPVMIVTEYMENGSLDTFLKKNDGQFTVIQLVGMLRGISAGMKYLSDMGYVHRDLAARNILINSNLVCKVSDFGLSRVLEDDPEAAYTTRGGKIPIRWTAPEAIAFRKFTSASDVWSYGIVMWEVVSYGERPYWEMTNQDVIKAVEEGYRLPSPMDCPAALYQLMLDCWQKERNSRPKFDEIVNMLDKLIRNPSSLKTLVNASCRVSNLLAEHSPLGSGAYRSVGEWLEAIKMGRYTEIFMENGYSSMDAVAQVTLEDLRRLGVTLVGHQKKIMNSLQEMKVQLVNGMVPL
Experiment [18] has as its target T6, Ephrin type-A receptor 8 (Homo sapiens) (UniProt P29322).
T6 sequence (whole entry): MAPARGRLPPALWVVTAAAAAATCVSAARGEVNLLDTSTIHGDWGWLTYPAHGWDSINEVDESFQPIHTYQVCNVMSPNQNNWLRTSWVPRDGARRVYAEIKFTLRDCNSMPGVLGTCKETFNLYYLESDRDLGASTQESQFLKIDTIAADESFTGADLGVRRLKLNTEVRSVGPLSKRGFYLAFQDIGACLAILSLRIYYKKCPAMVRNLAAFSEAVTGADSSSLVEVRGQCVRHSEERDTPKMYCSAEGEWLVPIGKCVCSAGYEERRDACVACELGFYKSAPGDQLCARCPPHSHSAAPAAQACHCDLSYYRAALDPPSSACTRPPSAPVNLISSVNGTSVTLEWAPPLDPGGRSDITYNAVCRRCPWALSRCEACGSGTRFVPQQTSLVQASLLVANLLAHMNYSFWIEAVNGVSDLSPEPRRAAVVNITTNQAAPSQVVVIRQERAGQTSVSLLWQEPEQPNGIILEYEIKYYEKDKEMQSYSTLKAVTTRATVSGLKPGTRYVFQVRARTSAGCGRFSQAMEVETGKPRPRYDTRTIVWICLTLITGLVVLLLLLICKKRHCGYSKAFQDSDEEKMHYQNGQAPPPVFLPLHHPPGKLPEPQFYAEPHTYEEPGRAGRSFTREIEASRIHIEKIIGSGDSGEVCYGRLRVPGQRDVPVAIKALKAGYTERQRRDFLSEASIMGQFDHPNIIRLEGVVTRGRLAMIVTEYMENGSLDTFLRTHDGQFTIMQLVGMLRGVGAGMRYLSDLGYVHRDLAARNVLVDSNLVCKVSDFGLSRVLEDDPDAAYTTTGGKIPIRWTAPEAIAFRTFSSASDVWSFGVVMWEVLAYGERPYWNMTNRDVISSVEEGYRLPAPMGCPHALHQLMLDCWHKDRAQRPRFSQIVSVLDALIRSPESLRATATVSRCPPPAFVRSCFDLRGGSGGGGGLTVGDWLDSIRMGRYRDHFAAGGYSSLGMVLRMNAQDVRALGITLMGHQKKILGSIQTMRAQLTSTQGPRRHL
The settings on record: at 1 µM.

The target of experiment [19] is T6, Ephrin type-A receptor 8 (Homo sapiens). As to conditions: at 10 µM.

As usually defined, the residual activity is the signal under treatment as a percentage of the control signal.

On to `COc1ccc2c(c1)/C(=C/c1cnc[nH]1)C(=O)N2`, for which the residual activity in experiment [1] turned out to be 77%; in experiment [2], 16%; in experiment [3], 97%; in experiment [4], 81%.
Consider `COc1ccc2c(c[n+](C)c3c4cc5c(cc4ccc23)OCO5)c1OC`, for which the residual activity was 77% in [5]; 96% in experiment [2]; 94% in [6]; 100% in experiment [7]; 92% in [8]; 94% in experiment [9]. The residual activity in experiment [10] is 79%; in experiment [11] it was 89%.
Consider `CC(C)(C)c1cc(C=C(C#N)C#N)cc(Br)c1O`, for which the residual activity in [12] turned out to be 147%; in experiment [5] it was 100%; in [1], 107%; in [2] it was 101%; in [6], 115%; in experiment [13], 130%. For the same compound, the residual activity was 107% in [14]; 104% in experiment [7]; 122% in experiment [15]; 106% in experiment [8]; 113% in experiment [16]; 107% in experiment [17]. Also, the residual activity in experiment [4] came to 97%; in experiment [9] it was 109%; in experiment [10] it was 102%; in experiment [18] it was 117%; in experiment [19], 99%; in experiment [11] it was 106%.
